From PubChem BioAssay (NCI) come the findings set out here.

Holding throughout (experiment): NCI-60 one-dose screen, 48 h (100 = growth as untreated, 0 = no growth, -100 = all killed)
What all share (conditions): 10 µM unless noted

Assay [1] relates to NCI-H23 lung.
For assay [2], the system named is NCI-H226 lung.
Assay [3] concerns NCI-H322M lung.
The test system of assay [4] is HOP-62 NSCLC.
Assay [5] has as its system NCI-H460 lung.
The test system of assay [6] is HOP-92 NSCLC.
Assay [7] deals with NCI-H522 lung.
In assay [8] the test system is A549/ATCC NSCLC.
Assay [9] concerns 786-0 renal.
Assay [10] concerns COLO 205 colon.
Assay [11] concerns DU-145 prostate.
The subject of assay [12] is K-562 leukemia.
Assay [13] relates to MALME-3M melanoma.
Assay [14] concerns MDA-MB-231 breast.
Assay [15] concerns SF-268 CNS.
In assay [16] the test system is SF-295 CNS.
The subject of assay [17] is SF-539 CNS.
Assay [18] concerns UACC-257 melanoma.
Assay [19] relates to M14 melanoma.

Compounds without any hit were thinned out: in the full panel of roughly 83,000, 20% have a hit.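 Assay: single dose, 48 h. Readout: percent growth (0 = no net growth; negative = cell death). Active: <10.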 Unmarked numbers belong to inactive results. Active and inactive are the calls of the source.

In the case of `COc1ccc(C(=O)/C=C/c2c(OC)cc(OC)cc2OC)c(OC)c1`, the growth in [1] was 26.1%; in assay [2] it was 69.5%; in assay [3], 56.2%; in [4], 40.4%; in assay [5], 8.76% (active); in assay [6], 31.5%. Further, the growth is -6.76% (active) in [7]; 31.6% in [8]; 26.2% in [9]; 8.18% (active) in assay [10]; 18.3% in assay [11]; 18.5% in assay [12]. The growth was 3.17% (active) in assay [13]; 44.4% in [14]; 36.5% in [15]; 11.3% in [16]; 8.25% (active) in assay [17]; 28.9% in assay [18]. Further, the growth in [19] was 4.81% (active).

Consider `O=C1Nc2ccccc2/C1=C\c1cccc(/C=C2/C(=O)Nc3ccccc32)n1`, for which the growth in assay [1] is -15.9% (active); in assay [2], 2.74% (active); in assay [3] it was -70.8% (active); in [4] it was -61.3% (active); in assay [5], -60.9% (active); in assay [6], -31.7% (active). For the same compound, the growth in assay [7] is 10%; in assay [8], 6.25% (active); in assay [9], -84.4% (active); in assay [10] it was -85.7% (active); in assay [11], -90.2% (active); in assay [12], -24.1% (active). The growth in assay [13] is -40.3% (active); in assay [14], -52.3% (active); in [15] it was -67.1% (active); in assay [16], -81% (active); in assay [17], -73.4% (active); in assay [18] it was -65.8% (active). For the same compound, the growth in [19] is -69.2% (active).

Turning to `COc1ccc(C(=O)c2cc3c(N)c(C(=O)Nc4cccc(Br)c4C)sc3nc2C)cc1`, the growth was 27.4% in assay [1]; 45.6% in assay [2]; 52.6% in assay [3]; 28.8% in assay [4]; 5.88% (active) in [5]; 13.6% in [6]. Moreover, the growth in assay [7] was -27.4% (active); in assay [8], 17.4%; in assay [9], 26.2%; in [10], -40% (active); in assay [11], 8.9% (active); in [12], 5.28% (active). For the same compound, the growth in [13] is 51.8%; in [14], 13%; in assay [15] it was 22.9%; in [16], 22.2%; in assay [17], -15.3% (active); in [18], 59%. Further, the growth in [19] was 7.09% (active).

Consider `COc1ccc(NC(=O)c2sc3nc(C)c(C(O)c4ccc(OC)cc4)cc3c2N)cc1` (configuration not stated), for which the growth in assay [1] is 36.2%; in assay [2], 63.5%; in [3], 51.3%; in assay [4] it was 31.8%; in [5] it was 9.03% (active); in assay [6], 57.6%. Besides, the growth in [7] was 5.14% (active); in assay [8], 23%; in assay [9], 53.3%; in assay [10], -6.28% (active); in assay [11], 25.6%; in assay [12], 9.99% (active). The growth in [13] was 63.7%; in [14], 22.1%; in [15] it was 42%; in [16], -1.07% (active); in [17], -11.4% (active); in assay [18], 60.4%. Also, the growth in assay [19] was 24.7%.

Take `O=C1CCCCCCCCC(O)C(O)CCCC(c2cccs2)O1` (configuration not stated): the growth in [1] is 91%; in assay [2], 99.5%; in assay [3], 113%; in assay [4], 87.6%; in assay [5], 106%; in [6], 82.7%. The growth in assay [7] is 91.7%; in [8], 82.7%; in [9] it was 98.8%; in assay [10], 108%; in [11], 117%; in [12], 96%. Besides, the growth in assay [13] is 107%; in [14] it was 84.8%; in assay [15], 95.9%; in assay [16] it was 93.7%; in assay [17], 106%; in [18], 60.9%. Moreover, the growth in assay [19] was 99.7%.

Consider `Nc1nnc2cc(Cl)ccc2n1`, for which the growth in assay [1] was 110%; in [2] it was 92%; in assay [3] it was 94.5%; in [4], 115%; in assay [5] it was 115%; in assay [6] it was 65.6%. The growth in assay [7] was 94.7%; in assay [8], 108%; in assay [9], 129%; in assay [10], 103%; in assay [11] it was 105%; in assay [12] it was 83.9%. In addition, the growth was 126% in assay [13]; 96.9% in assay [14]; 112% in assay [15]; 140% in assay [16]; 111% in assay [17]; 127% in assay [18]. Further, the growth in assay [19] is 113%.

With `CC(=O)NCCCS(=O)(=O)O`, the growth in assay [1] is 101%; in assay [2] it was 119%; in assay [3] it was 107%; in [4], 105%; in assay [5], 101%; in assay [6], 82.2%. Besides, the growth was 83.4% in [7]; 114% in [8]; 99.6% in assay [9]; 105% in assay [10]; 118% in assay [11]; 94.8% in assay [12]. Also, the growth in assay [13] was 106%; in [14] it was 102%; in assay [15], 111%; in assay [16], 94.6%; in assay [17] it was 99.5%; in assay [18], 104%. Further, the growth in assay [19] is 111%.

Turning to `CC(=O)c1c(C)[nH]c(-c2nc3ccc(N4CCN(C)CC4)cc3[nH]2)c1-c1ccccc1`, the growth in [1] was 53%; in assay [2], 55.2%; in assay [3], 41.6%; in assay [4] it was 33.3%; in assay [5], 52.3%; in assay [6], 29.8%. The growth is 25.4% in [7]; 38.1% in assay [8]; 85.9% in [9]; 16.1% in assay [10]; 59.7% in assay [11]; 24.7% in [12]. The growth in [13] is 23.7%; in [14], 32%; in assay [15] it was 53.6%; in assay [16], 38.1%; in [17] it was 24.9%; in assay [18], 48.4%. Besides, the growth in assay [19] is 94.7%.
